Experimental data as given in PubChem BioAssay AID1259415 (National Center for Advancing Translational Sciences (NCATS), 2018).
In all, about 410,000 compounds went through this assay and about 18,000 (4.4%) were called active. Inconclusive results (about 7%) are left out. The sample holds actives, similar compounds and a random draw of the others, so the mix is not that of the screen. Unmarked numbers belong to inactive results. Rule as the data show it: active = activity change below about -60%; inconclusive = no clear call, values can overlap the other calls; inactive = above about -39%.

Test: qHTS Assay for inhibitors of the human cytomegalovirus (HCMV)
Details: HFF cells, HCMV-luciferase reporter, 72 h; at 57.5 µM; stronger effect = lower value
Procedure, shortened: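 Two compound doses tested in HFFs infected with HCMV-luciferase, MOI 1 PFU/cell, 72 h at 37C. Lysate luminescence read with OneGlo; data normalized against buffer-only and 10uM Salinomycin inhibitor controls.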
% is scaled to controls: 0 for no effect and ±100 for the full control effect.

Which activity change, negative = inhibition does the source give for CCc1ccc(NC(=O)c2nn(-c3ccc(C)cc3)c(=O)n(C)c2=O)cc1 here?
Its activity change, negative = inhibition is -12.5%.

Which activity change, negative = inhibition does the source give for Cn1c(=O)c2[nH]c(NCC3CCCO3)nc2n(-c2ccccc2)c1=O (stereo unspecified) here?
The activity change, negative = inhibition was -3.27%.

Which activity change, negative = inhibition does the source give for COc1cc(C(=O)Nc2cc(C(F)(F)F)ccc2N2CCOCC2)ccc1O here?
Its activity change, negative = inhibition is 37.5%.

With COc1cccc(OCCOc2cccc(/C=N/n3cnnc3)c2)c1 as the compound, how does the activity change, negative = inhibition read?
The activity change, negative = inhibition was 27%.

With COc1ccc(NC(=O)c2cc(=O)[nH]c3ccccc23)cc1S(=O)(=O)N1CCOCC1 as the compound, how does the activity change, negative = inhibition read?
Its activity change, negative = inhibition is 9.13%.

With Cc1ccc(Nc2c(-c3ccc(C)cc3)nc3cnccn23)cc1 as the compound, how does the activity change, negative = inhibition read?
The activity change, negative = inhibition was 31.2%.

With CC1Oc2ccccc2N(Cc2cccnc2)C1=O (stereo unspecified) as the compound, how does the activity change, negative = inhibition read?
The activity change, negative = inhibition was 49.3%.

For Cc1[nH]c(C)c(S(=O)(=O)N2CCN(c3cccc(C(F)(F)F)c3)CC2)c1C(=O)N1CCCCC1, which activity change, negative = inhibition is on record?
Its activity change, negative = inhibition is -80.2% (active).

With Clc1ccc2nc(-c3ccccc3)nc(C(Cl)Cl)c2c1 as the compound, how does the activity change, negative = inhibition read?
The activity change, negative = inhibition was -78.3% (active).

Which activity change, negative = inhibition does the source give for COc1ccc(CNc2nc(-c3ccccc3)nn2C(=O)c2ccccc2OC)cc1 here?
Its activity change, negative = inhibition is -16.2%.

Which activity change, negative = inhibition does the source give for Cn1c(=O)c2c(nc(NCCc3ccccc3)n2Cc2ccccc2Br)n(C)c1=O here?
Its activity change, negative = inhibition is 6.41%.

With COc1ccc(OC)c(CCNc2nc3cnc(-c4cccc(Oc5ccccc5)c4)cc3n2C)c1 as the compound, how does the activity change, negative = inhibition read?
Its activity change, negative = inhibition is -30.5%.

For COc1ccc(S(=O)(=O)N2CCCC(C(=O)Nc3ccc(NC(=O)c4ccccn4)cc3)C2)cc1 (stereo unspecified), which activity change, negative = inhibition is on record?
The activity change, negative = inhibition was 62.8%.

For Cc1ccccc1-c1nc(NC(C)C)nc2cc(-c3ccccc3)sc12, which activity change, negative = inhibition is on record?
Its activity change, negative = inhibition is -8.38%.

For O=C(NC(Nc1nc2ccc([N+](=O)[O-])cc2s1)(C(F)(F)F)C(F)(F)F)c1ccccc1, which activity change, negative = inhibition is on record?
Its activity change, negative = inhibition is -103% (active).

For CCc1nn(-c2cc(Oc3cccc4ccccc34)nc(-c3ccccc3)n2)c(N)c1C#N, which activity change, negative = inhibition is on record?
The activity change, negative = inhibition was -68% (active).

Which activity change, negative = inhibition does the source give for COc1cc2c(cc1OC)C(C(=O)NCc1ccco1)C1c3ccccc3CCN1C2=O (stereo unspecified) here?
The activity change, negative = inhibition was 3.83%.

Which activity change, negative = inhibition does the source give for Cc1noc2ncnc(NCc3ccccc3Cl)c12 here?
Its activity change, negative = inhibition is -26.2%.

Which activity change, negative = inhibition does the source give for COc1ccccc1C(=O)Nc1c(C(=O)N(C)Cc2ccccc2)sc2nc(C)c(Cl)c(C)c12 here?
The activity change, negative = inhibition was -19.6%.

For COCCn1c(SCC(=O)c2cc(C)ccc2C)nc2cc(C(=O)NC3CCCC3)ccc2c1=O, which activity change, negative = inhibition is on record?
Its activity change, negative = inhibition is -4.52%.

Which activity change, negative = inhibition does the source give for CCc1nc(C)cn1S(=O)(=O)c1cc(OC)c(C)cc1C here?
The activity change, negative = inhibition was -33.9%.

Which activity change, negative = inhibition does the source give for COc1ccc2c(c1)c(=Cc1ccc(N(C)C)cc1)c1cc(-c3ccccc3)[n+](C)n12 here?
Its activity change, negative = inhibition is -99.1% (active).

Which activity change, negative = inhibition does the source give for COc1ccc(CCNS(=O)(=O)c2cc(-c3cc(C)no3)ccc2C)cc1OC here?
The activity change, negative = inhibition was 0%.

Which activity change, negative = inhibition does the source give for CCOCCC(=O)Nc1ccc2c(c1)c(=O)n(C)n2-c1ccc2ccccc2c1 here?
Its activity change, negative = inhibition is -74.6% (active).

For O=C(CSc1nc(=O)[nH]c2c1CCCC2)Nc1cc(C(F)(F)F)ccc1Cl, which activity change, negative = inhibition is on record?
The activity change, negative = inhibition was -20.6%.

Which activity change, negative = inhibition does the source give for Cc1ccc(C)c(N2CCN(S(=O)(=O)c3ccc4c(c3)C(C(C)C)C(=O)N4)CC2)c1 (stereo unspecified) here?
The activity change, negative = inhibition was -24.7%.
